Assay results taken from PubChem BioAssay (NCI).
Compounds without any hit were thinned out: in the full panel of roughly 83,000, 20% have a hit.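 Values shown are percent growth following 48 h exposure of cells in 96-well plates to a single concentration of compound; below 10 was considered active.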 The source made the active and inactive calls.

Key:
Test in all cases: NCI-60 one-dose screen, 48 h (100 = growth as untreated, 0 = no growth, -100 = all killed)
Details in all cases: 10 µM unless noted
NCI-H23 lung = test system: NCI-H23 lung
NCI-H226 lung = test system: NCI-H226 lung
NCI-H322M lung = test system: NCI-H322M lung
HOP-62 NSCLC = test system: HOP-62 NSCLC
NCI-H460 lung = test system: NCI-H460 lung
HOP-92 NSCLC = test system: HOP-92 NSCLC
NCI-H522 lung = test system: NCI-H522 lung
A549/ATCC NSCLC = test system: A549/ATCC NSCLC
786-0 renal = test system: 786-0 renal
COLO 205 colon = test system: COLO 205 colon

Measured: growth

CC[C@]12C=CCN3CC[C@@]4(c5ccc(OC)cc5N(C)[C@H]4[C@@](O)(C(=O)OC)[C@@H]1OC(=O)CCC(=O)N[C@H](Cc1c[nH]c4ccccc14)C(=O)OC)[C@@H]32
active: NCI-H23 lung -28% [100 µM] | NCI-H226 lung -37.2% [100 µM] | NCI-H322M lung -53.9% [100 µM] | HOP-62 NSCLC -7.11% [100 µM] | NCI-H460 lung -65.7% [100 µM] | HOP-92 NSCLC -56.7% [100 µM] | NCI-H522 lung -16.2% [100 µM] | A549/ATCC NSCLC -30.9% [100 µM] | 786-0 renal -47.1% [100 µM] | COLO 205 colon 0.36% [100 µM]

CCOC(=O)COc1ccc2c(c1)O/C(=C\c1ccc(O)cc1)C2=O
inactive: NCI-H23 lung 104% | NCI-H226 lung 97.7% | NCI-H322M lung 99.7% | HOP-62 NSCLC 104% | NCI-H460 lung 104% | HOP-92 NSCLC 115% | NCI-H522 lung 97% | A549/ATCC NSCLC 108% | 786-0 renal 112% | COLO 205 colon 115%

O=c1cc(-c2ccccc2)oc2c(O)c(O)ccc12
active: HOP-92 NSCLC 7.46%
inactive: NCI-H23 lung 57.6% | NCI-H226 lung 85.5% | NCI-H322M lung 79% | HOP-62 NSCLC 52.7% | NCI-H460 lung 17.3% | NCI-H522 lung 43.6% | A549/ATCC NSCLC 55.5% | 786-0 renal 65% | COLO 205 colon 90.7%

C#CC(OC(=O)N(C)C)(c1ccccc1)c1ccc(F)cc1 (stereo not given)
inactive: NCI-H23 lung 98.7% | NCI-H226 lung 89.7% | NCI-H322M lung 128% | HOP-62 NSCLC 116% | NCI-H460 lung 96.7% | HOP-92 NSCLC 92.9% | NCI-H522 lung 83.2% | A549/ATCC NSCLC 75% | 786-0 renal 120% | COLO 205 colon 158%

Nc1cc(Cl)cc2cccnc12
inactive: NCI-H23 lung 88.6% | NCI-H226 lung 81.4% | NCI-H322M lung 116% | HOP-62 NSCLC 95.5% | NCI-H460 lung 112% | HOP-92 NSCLC 102% | NCI-H522 lung 96.7% | A549/ATCC NSCLC 111% | 786-0 renal 109% | COLO 205 colon 124%

CCc1cccc(Cl)c1
inactive: NCI-H23 lung 111% | NCI-H226 lung 99.2% | NCI-H322M lung 108% | HOP-62 NSCLC 103% | NCI-H460 lung 110% | HOP-92 NSCLC 93.2% | NCI-H522 lung 92.9% | A549/ATCC NSCLC 98.8% | 786-0 renal 105% | COLO 205 colon 117%

C=C(C)[C@@H]1CC[C@]2(C(=O)NCCNCCNC(=O)OC(C)(C)C)CC[C@]3(C)[C@H](CC[C@@H]4[C@@]5(C)CCC(=O)C(C)(C)[C@@H]5CC[C@]43C)[C@@H]12
inactive: NCI-H23 lung 37.1% [100 µM] | NCI-H226 lung 44.2% [100 µM] | NCI-H322M lung 73.8% [100 µM] | HOP-62 NSCLC 45.4% [100 µM] | NCI-H460 lung 20.6% [100 µM] | NCI-H522 lung 39.9% [100 µM] | A549/ATCC NSCLC 32.1% [100 µM] | 786-0 renal 52.6% [100 µM] | COLO 205 colon 57.7% [100 µM]
active: HOP-92 NSCLC 8.07% [100 µM]

C[C@]12CCc3c(ccc4cc(O)ccc34)[C@@H]1CC[C@H]2O
inactive: NCI-H23 lung 95.7% | NCI-H226 lung 91.9% | NCI-H322M lung 105% | HOP-62 NSCLC 103% | NCI-H460 lung 102% | HOP-92 NSCLC 84.1% | NCI-H522 lung 88.3% | A549/ATCC NSCLC 108% | 786-0 renal 104% | COLO 205 colon 108%

CC(=O)O.CC(=O)O.O.[Fe]
inactive: NCI-H23 lung 106% | NCI-H226 lung 101% | NCI-H322M lung 111% | HOP-62 NSCLC 103% | NCI-H460 lung 107% | HOP-92 NSCLC 99.8% | NCI-H522 lung 90% | A549/ATCC NSCLC 99.1% | 786-0 renal 112% | COLO 205 colon 101%

O=C1/C(=C\c2cn(CC(O)CN3CCCCC3)c3ccccc23)c2ccccc2N1c1c(Cl)cccc1Cl (stereo not given)
active: NCI-H23 lung -47.4% | NCI-H226 lung -73.9% | NCI-H322M lung -90.4% | HOP-62 NSCLC -91% | NCI-H460 lung -82.7% | HOP-92 NSCLC -87.4% | NCI-H522 lung -77.5% | A549/ATCC NSCLC -90.4% | 786-0 renal -72.6% | COLO 205 colon -99.1%

Cc1cc(SC#N)ncn1
inactive: NCI-H23 lung 103% | NCI-H226 lung 99% | NCI-H322M lung 103% | HOP-62 NSCLC 98.2% | NCI-H460 lung 99.5% | HOP-92 NSCLC 106% | NCI-H522 lung 92.3% | A549/ATCC NSCLC 93.5% | 786-0 renal 109% | COLO 205 colon 115%

O=C(NNc1ccc(-c2ccccc2)nn1)c1ccccc1
inactive: NCI-H23 lung 99.6% | NCI-H226 lung 102% | NCI-H322M lung 94.7% | HOP-62 NSCLC 104% | NCI-H460 lung 100% | HOP-92 NSCLC 91.6% | NCI-H522 lung 97.8% | A549/ATCC NSCLC 106% | 786-0 renal 93.3% | COLO 205 colon 107%

CC1Cc2ccc(OCCN(C)C)cc2C1=O (stereo not given)
inactive: NCI-H23 lung 103% | NCI-H226 lung 99% | NCI-H322M lung 97.8% | HOP-62 NSCLC 96.4% | NCI-H460 lung 105% | HOP-92 NSCLC 82.1% | NCI-H522 lung 106% | A549/ATCC NSCLC 88.9% | 786-0 renal 101% | COLO 205 colon 105%

N#C/C(C(=O)c1ccccc1)=C1/C(=O)Nc2ccc(Br)cc21
inactive: NCI-H23 lung 94.4% | NCI-H226 lung 96.6% | NCI-H322M lung 101% | HOP-62 NSCLC 84.1% | NCI-H460 lung 105% | HOP-92 NSCLC 109% | NCI-H522 lung 99.1% | A549/ATCC NSCLC 104% | 786-0 renal 101% | COLO 205 colon 113%

C=C(C)[C@@H]1CC[C@]2(C(=O)NCCNCCNCCN)CC[C@]3(C)[C@H](CC[C@@H]4[C@@]5(C)CC[C@H](O)C(C)(C)[C@@H]5CC[C@]43C)[C@@H]12
active: NCI-H23 lung -51.7% [100 µM] | NCI-H226 lung -23.6% [100 µM] | NCI-H322M lung -83.8% [100 µM] | HOP-62 NSCLC -69.1% [100 µM] | NCI-H460 lung -100% [100 µM] | HOP-92 NSCLC -65.4% [100 µM] | NCI-H522 lung -57.8% [100 µM] | A549/ATCC NSCLC -64.6% [100 µM] | 786-0 renal -83.5% [100 µM] | COLO 205 colon -19.5% [100 µM]

CCc1ccc(NC(=O)N[C@@H](Cc2cc(F)cc(F)c2)C(=O)N[C@@H]2C(=O)N3C[C@H](O)C[C@H]3C(=O)N3CCOC[C@H]3C(=O)N[C@@H](C)C(=O)N3C[C@H](C)C[C@H]3C(=O)O[C@H]2C)cc1
inactive: NCI-H23 lung 34.5% | NCI-H226 lung 63.2% | NCI-H322M lung 84.3% | HOP-62 NSCLC 72.9% | NCI-H460 lung 46.5% | HOP-92 NSCLC 10.3% | NCI-H522 lung 27% | A549/ATCC NSCLC 79.3% | 786-0 renal 89.1% | COLO 205 colon 11.1%

O=C1Nc2ccccc2/C1=C/C(=O)c1ccc(N2CCCC2)cc1
active: NCI-H460 lung 9.75% | NCI-H522 lung -2.44% | COLO 205 colon 8.29%
inactive: NCI-H23 lung 31.8% | NCI-H226 lung 73.4% | NCI-H322M lung 81.8% | HOP-62 NSCLC 33.4% | HOP-92 NSCLC 40.4% | A549/ATCC NSCLC 54.4% | 786-0 renal 100%

CCCSc1nc(N)nc2nc[nH]c12
inactive: NCI-H23 lung 97.5% | NCI-H226 lung 103% | NCI-H322M lung 161% | HOP-62 NSCLC 95.7% | NCI-H460 lung 106% | HOP-92 NSCLC 91.9% | NCI-H522 lung 88.4% | A549/ATCC NSCLC 105% | 786-0 renal 97.5% | COLO 205 colon 113%

Cc1c(Cn2cc(COc3ccc(Br)cc3)nn2)c(C)c(Cn2cc(COc3ccc(Br)cc3)nn2)c(C)c1Cn1cc(COc2ccc(Br)cc2)nn1
active: NCI-H522 lung -30.4%
inactive: NCI-H23 lung 98.7% | NCI-H226 lung 88.2% | NCI-H322M lung 108% | HOP-62 NSCLC 84% | NCI-H460 lung 102% | HOP-92 NSCLC 93.7% | A549/ATCC NSCLC 83.4% | 786-0 renal 95.2% | COLO 205 colon 84.6%

C#CCC(C(=O)OCC)C(=O)OCC
inactive: NCI-H23 lung 100% | NCI-H226 lung 98.5% | NCI-H322M lung 100% | HOP-62 NSCLC 102% | NCI-H460 lung 109% | HOP-92 NSCLC 108% | NCI-H522 lung 99.1% | A549/ATCC NSCLC 100% | 786-0 renal 107% | COLO 205 colon 105%

CCCCC1COc2cccc3c2N1C=C/C3=C\C(=O)n1ccc2ccccc21 (stereo not given)
inactive: NCI-H23 lung 76.5% | NCI-H226 lung 84% | NCI-H322M lung 96.4% | HOP-62 NSCLC 79.2% | NCI-H460 lung 88.2% | HOP-92 NSCLC 63.3% | NCI-H522 lung 56% | A549/ATCC NSCLC 78.7% | 786-0 renal 90.1% | COLO 205 colon 91%

CC1(C)OC2[C@@H](CNC(=O)NC(=O)NC(=O)CI)O[C@@H](n3cnc4c(NC(=O)Nc5ccccc5)ncnc43)[C@H]2O1 (stereo not given in full)
inactive: NCI-H23 lung 57.7% | NCI-H226 lung 97.1% | NCI-H322M lung 103% | HOP-62 NSCLC 78% | NCI-H460 lung 93.1% | A549/ATCC NSCLC 94.9% | COLO 205 colon 51.7%
active: HOP-92 NSCLC -63.2% | NCI-H522 lung -76% | 786-0 renal -77.9%

Cc1cccc(/C=C2\N=C(c3ccccc3)N(c3ccc(S(N)(=O)=O)cc3)C2=O)c1
inactive: NCI-H23 lung 90% | NCI-H226 lung 110% | NCI-H322M lung 97.5% | HOP-62 NSCLC 83.5% | NCI-H460 lung 93.2% | HOP-92 NSCLC 105% | NCI-H522 lung 82.5% | A549/ATCC NSCLC 75.7% | 786-0 renal 95.2% | COLO 205 colon 104%
